PubChem BioAssay (NCI)
Compounds without any hit were thinned out: in the full panel of roughly 83,000, 20% have a hit.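 48-hour exposure, single concentration, 96-well plates; percent growth endpoint where 0 means no net growth. Active: below 10.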 A number with no mark means an inactive call. Activity calls are given as the source filed them.

Key:
Assay in all cases: NCI-60 one-dose screen, 48 h (100 = growth as untreated, 0 = no growth, -100 = all killed)
[1] = test system: SR leukemia; details: 10 µM unless noted
[2] = test system: RPMI-8226 leukemia; details: 10 µM unless noted
[3] = test system: OVCAR-8 ovarian; details: 10 µM unless noted
[4] = test system: OVCAR-5 ovarian; details: 10 µM unless noted
[5] = test system: OVCAR-4 ovarian; details: 10 µM unless noted
[6] = test system: SK-OV-3 ovarian; details: 10 µM unless noted
[7] = test system: IGROV1 ovarian; details: 10 µM unless noted
[8] = test system: OVCAR-3 ovarian; details: 10 µM unless noted
[9] = test system: NCI/ADR-RES ovarian; details: 10 µM unless noted
[10] = test system: T-47D breast; details: 10 µM unless noted
[11] = test system: BT-549 breast; details: 10 µM unless noted
[12] = test system: MDA-MB-435 melanoma; details: 10 µM unless noted
[13] = test system: SW-620 colon; details: 10 µM unless noted
[14] = test system: MCF7 breast; details: 10 µM unless noted
[15] = test system: HCC-2998 colon; details: 10 µM
[16] = test system: KM12 colon; details: 10 µM unless noted
[17] = test system: HCT-116 colon; details: 10 µM unless noted

Structure (SMILES)	growth [1]	growth [2]	growth [3]	growth [4]	growth [5]	growth [6]	growth [7]	growth [8]	growth [9]	growth [10]	growth [11]	growth [12]	growth [13]	growth [14]	growth [15]	growth [16]	growth [17]
Cc1ccc(NC(=O)c2ccc(CN3CCN(C)CC3)cc2)cc1Nc1nc(-c2cccnc2)cs1	-3.75% (active)	13.2%	34.5%	98.7%	62.6%	75.3%	62.3%	79.6%	55.7%	-9.37% (active)	41.2%	45.4%	42.1%	28.5%	68.3%	51.7%	–
CC(C)NC[C@@H](C(=O)N1CCN(c2ncnc3c2[C@H](C)C[C@H]3O)CC1)c1ccc(Cl)cc1	45.5%	61.2%	68.3%	54.4%	77.5%	-9.72% (active)	0.674% (active)	49.7%	84.2%	-9.42% (active)	25.2%	68.2%	71.4%	30.9%	–	18.9%	61.4%
Cc1nc(-c2cn3c(n2)-c2ccc(-c4cnn(C(C)(C)C(N)=O)c4)cc2OCC3)n(C(C)C)n1	30.1%	39.3%	32.9%	28.8%	62.5%	-22.1% (active)	-10.7% (active)	24.5%	39.2%	-9.88% (active)	14.9%	27.8%	44%	13.7%	–	16.2%	20.4%
O=C(c1c(F)ccc(NS(=O)(=O)N2CC[C@@H](F)C2)c1F)c1c[nH]c2ncc(-c3cnc(C4CC4)nc3)cc12	21.6%	36.3%	31.7%	58.3%	64.2%	3.3% (active)	17%	69.4%	102%	9.33% (active)	61.6%	16.8%	66.6%	61.3%	–	54.4%	–
COc1ccc(C2OC(c3cc(-c4cc5ccccc5o4)nn3-c3ccccc3)=NN2C(C)=O)cc1 (configuration not stated)	93.1%	101%	99.5%	94%	96.3%	103%	89.4%	95.3%	92.2%	86.5%	97.2%	108%	107%	100%	–	107%	88.6%
C[C@@H](N)c1ccc(C(=O)Nc2ccnc3[nH]ccc23)cc1	9.45% (active)	64.7%	36.2%	42.9%	69.9%	-45.2% (active)	27.9%	57.9%	84%	61.9%	13.9%	80.4%	20.5%	42.7%	–	30.3%	14.4%
N#Cc1c(-c2ccc(Cl)cc2)csc1NC(=O)Nc1cccc(C(F)(F)F)c1	33%	3.99% (active)	11.4%	42.8%	10.4%	9.45% (active)	33.5%	-3.56% (active)	11.6%	-5.74% (active)	26.3%	14.1%	22.7%	12.8%	19.9%	12.9%	–
CCN(CCO)CCCOc1ccc2c(Nc3cc(CC(=O)Nc4cccc(F)c4)[nH]n3)ncnc2c1	12.3%	72.5%	49.8%	20.7%	48.4%	68.3%	16.4%	44.4%	70.7%	19.6%	54.7%	11.1%	15.6%	6.03% (active)	4.66% (active)	15.9%	–
CNC(=O)c1nn(C)c2c1C(C)(C)Cc1cnc(Nc3ccc(N4CCN(C)CC4)cc3)nc1-2	-1.85% (active)	0.421% (active)	8.9% (active)	9.13% (active)	12.9%	-16.9% (active)	2.47% (active)	20.7%	9.88% (active)	-5.71% (active)	5.23% (active)	21.1%	11.5%	10.4%	10.4%	0.555% (active)	–
C=CC(=O)N1CCC[C@@H](n2nc(-c3ccc(Oc4ccccc4)cc3)c3c(N)ncnc32)C1	50.3%	42.1%	40.1%	81.7%	60.6%	-2.8% (active)	7.56% (active)	66.3%	46.4%	0.0664% (active)	–	59.6%	95.2%	52.6%	103%	53.6%	59.8%
CC1(C)NC(=O)c2[nH]c3c(Cl)c(Cl)ccc3c2C1C#N (configuration not stated)	67.5%	69.6%	89.2%	85.2%	60.7%	100%	100%	82.4%	85%	59.2%	73.3%	88.1%	105%	87%	–	93.4%	83.6%
C[C@@H](NC(=O)c1ncnc(N)c1Cl)c1ncc(C(=O)Nc2cc(C(F)(F)F)c(Cl)cn2)s1	57.5%	71.9%	64.5%	31.3%	98.5%	93.6%	63.5%	95%	79.8%	92.2%	110%	39.3%	56.9%	96.2%	69.4%	75.1%	–
CC/C(=C(\c1ccc(OCCN2CCCCCCC2)cc1)c1ccc(OC(=O)C2CCCCC2)cc1)c1ccc(Cl)cc1	78.5%	107%	100%	89.9%	108%	111%	103%	99.1%	105%	77.4%	116%	99.8%	95.5%	48.5%	109%	97.1%	–
COCCOc1cnc2ccn([C@H](C)c3nnc4c(F)cc(-c5cnn(C)c5)cn34)c(=O)c2c1	84%	78.8%	86.9%	31.5%	88.4%	82.4%	66.3%	102%	91.3%	94.6%	105%	60%	35.5%	103%	–	28.3%	99.9%
O=C1NC(=O)C(c2cnc3ccccn23)=C1c1cn2c3c(cc(F)cc13)CN(C(=O)N1CCCCC1)CC2	10%	60.8%	19.7%	102%	38.7%	39.4%	53.3%	52.8%	74.4%	33.8%	61.1%	51.2%	59.6%	35.2%	–	46.2%	17.1%
O=C1C=CC2(NN=C(c3ccccc3)N2c2ccccc2)c2cccc(O)c21 (configuration not stated)	38.5%	65.5%	62.2%	39.9%	40.8%	91.2%	53.8%	11.3%	42.2%	78.8%	41.1%	-92.4% (active)	34.9%	35.4%	54.2%	47.3%	–
O=C(O)C1(Cc2cccc(Nc3nccs3)n2)CCC(Oc2cccc(Cl)c2F)CC1 (configuration not stated)	47.5%	59.8%	56.6%	80.1%	106%	62.7%	76.7%	71.2%	46.4%	50.9%	84.4%	49.6%	74.9%	46.7%	95.3%	19.3%	–
Cc1ccc(NC(=O)NC(=O)CSc2nc3ccccc3nc2C)cc1	45.8%	57.1%	72.4%	100%	23.3%	56.2%	72.2%	97.4%	40.6%	40.9%	59.9%	74.1%	78.3%	52.4%	72.1%	76.5%	–
